Experimental data taken from ChEMBL document CHEMBL3988442, “University of Dundee, Small-Polar-MMV Screening Library” (2021).

Experiments:
[1] = target: T1, Aspartate--tRNA(Asp/Asn) ligase (Mycobacterium tuberculosis (strain ATCC 25618 / H37Rv)) (UniProt P9WFW3); test: Assay for Asp RNA synthetase-1 from Mycobacterium tuberculosis; format: functional; design: scale not given: direction of the effect not stated beside the values; conditions: 30 µM; also: in the data most compounds retested in dose-response had high values
T1 sequence (whole entry): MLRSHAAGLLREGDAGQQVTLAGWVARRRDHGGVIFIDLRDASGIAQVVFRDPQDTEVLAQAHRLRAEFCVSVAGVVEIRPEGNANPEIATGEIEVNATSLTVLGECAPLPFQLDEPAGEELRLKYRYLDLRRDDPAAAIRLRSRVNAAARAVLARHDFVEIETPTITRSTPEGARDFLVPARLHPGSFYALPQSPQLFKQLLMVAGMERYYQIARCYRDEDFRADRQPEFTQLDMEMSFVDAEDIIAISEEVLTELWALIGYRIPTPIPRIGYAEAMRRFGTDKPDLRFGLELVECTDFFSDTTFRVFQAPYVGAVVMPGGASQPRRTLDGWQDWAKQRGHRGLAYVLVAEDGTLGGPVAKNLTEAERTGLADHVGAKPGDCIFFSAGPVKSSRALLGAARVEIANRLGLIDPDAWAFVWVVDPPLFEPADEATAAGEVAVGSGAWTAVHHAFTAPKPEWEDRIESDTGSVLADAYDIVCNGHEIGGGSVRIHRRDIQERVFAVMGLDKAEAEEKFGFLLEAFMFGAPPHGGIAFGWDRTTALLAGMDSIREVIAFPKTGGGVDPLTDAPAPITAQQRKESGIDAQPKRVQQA

[2] = target: Shiga toxin 2 (Escherichia coli O157:H7) (UniProt P09385+P09386); test: E. coli 0.157:H7 Shiga Toxin SOP - stx2 screening assay; format: functional; design: scale not given: direction of the effect not stated beside the values; conditions: 30 µM

Row | Compound | Percent Effect [1] | Percent Effect [2]
1 | Cc1ccc(NC2CCN(C(=O)CCc3ccco3)CC2)nn1 | 0.0874% | 19.2%
2 | CC(C)c1nc(C2CCCN(C(=O)CCn3ccnc3)C2)no1 (stereo not drawn) | 5.96% | 3.56%
3 | Cc1nccc(-c2cccc(NCC(=O)N3CCNC3=O)c2)n1 | 2.42% | 8.66%
4 | COc1cc(CN(C)C(=O)Cc2c(C)nn(C)c2C)ccc1OC(F)F | -2.09% | -4.8%
5 | C[C@]1(O)CCN(Cc2cncs2)C[C@@H]1Oc1cccc(F)c1 | -1.46% | 35.4%
6 | Cc1cccc(NC(=O)N2CCCn3cnc(CN4CCCC4)c3C2)c1 | -3.25% | -16.8%
7 | Cc1cc(C)n(CC2CN(Cc3cccc(C(N)=O)c3)CCO2)n1 (stereo not drawn) | -8.8% | -5.62%
8 | Cc1cc(CN2CCN(C(=O)c3sccc3C(C)C)CC2)no1 | 0.346% | 7.17%
9 | O=C(c1ncccn1)N1C[C@H]2CCC[C@@]2(COCc2cccnc2)C1 | 1.54% | -6.19%
10 | CC(=O)N1CCCC1c1cc(N2CCN(C3CCCC3)CC2)cc(C)n1 (stereo not drawn) | -4.16% | 5%
11 | CCc1nnc2n1CCN(C(=O)c1ccc(-c3ccco3)nc1C)C2 | -3.2% | -27.7%
12 | Cc1cnc(CNc2c(F)cccc2-n2cccn2)o1 | -2.01% | -27.4%
13 | O=C1CC2(CCN(CC3CCOC3)CC2)CN1Cc1cc(F)cc(F)c1 (stereo not drawn) | -4.88% | 2.13%
14 | O=C(CN1CCCCCCC1=O)NCc1ccccn1 | -0.137% | -35.3%
15 | Cc1noc(C(C)C)c1C(=O)NCCCN1CCCC1 | 5.49% | -21.7%
16 | CCOC(C)c1nc(CN2CCNCC2)cs1 (stereo not drawn) | -2.26% | -12.7%
17 | O=C1OCCN1CCOc1nc(-c2ccccc2Cl)no1 | -7.33% | -14.8%
18 | CS(=O)(=O)N1CCCC12CCCN(S(=O)(=O)c1cc(F)cc(F)c1)C2 (stereo not drawn) | -0.24% | 2.89%
19 | CCN1CCN(C(=O)c2cnn(-c3ccccc3Cl)c2)CC1 | 0.83% | 16.9%
